Screens from PubChem.
Most compounds without a hit are left out; they make up all but 2% or so of the library.
ABCB6 inh MLPCN = blocks the human ABCB6 transporter | Q9NP58 | K562-ABCB6 porphyrin accumulation, flow cytometry, 1 h; hits give low values | fluorescence ratio to DMSO, % at 10 µM | 0.19% of 360,000 active | AID 602162;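 active = fluorescence ratio to DMSO below 75%, the collection mean minus 3 SD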;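 note: signal is porphyrin accumulated inside mitochondria; 100% equals median channel fluorescence of DMSO control wells; lower ratio means ABCB6 inhibition with less porphyrin fluorescence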
Exocytosis inh = blocks lytic granule exocytosis | TALL-104 LAMP-1 surface exposure, flow cytometry; cells stimulated with thapsigargin and PMA | 0.66% of 360,000 active | AID 651702 | inhibition, % at 10 µM;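 active = inhibition above about 55%, limit read from the data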
Rev-erbA mod = modulates human Rev-erb alpha binding to DNA | P20393 | Rev-erbα–FITC-DNA binding, fluorescence polarization, 90 min | activity, % at 10 µM | 0.79% of 370,000 active | AID 1259318;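 active = activity above about 14%, limit read from the data; passing the limit was not always enough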;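 note: 0% = DMSO wells with 35 nM protein and 100% = DMSO wells with 750 nM protein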
PG9 binder = small molecules binding HIV-1 gp120 antibody PG9. 0.43% of 360,000 active. TR-FRET gp120-PG9 antibody binding. inhibition, % at 6.7 µM. AID 624416; in the data active = inhibition above about 8.5%
VLA-4 inh = inhibition in a human VLA-4 binding assay; P13612; VLA-4 expressing cells, ligand binding flow cytometry; inhibition, % (about 7 µM as worked out from the volumes in the protocol); 0.2% of 330,000 active; AID 2557; in the data active = inhibition above about 50%
Rev-erbA confirm = Rev-erb alpha (human) modulation, hit confirmation; shares compounds with Rev-erbA mod; Rev-erb alpha FITC-DNA binding, fluorescence polarization, 90 min; activation, % at 25 µM; 61% of 3,000 active;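 active = activation at or above a set limit, or at least 3 SD above the negative control mean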;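 note: 0% = 35 nM protein with DMSO and 100% = 750 nM protein high control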
RORg DNA counter = affects RORgamma DNA binding in a Rev-erb alpha counter-screen | 8% of 910 active | IC50, µM | AID 1259320 | purified RORgamma protein-FITC-DNA binding, fluorescence polarization | shares compounds with Rev-erbA mod;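 active = Compounds whose fitted half-maximal concentration for disrupting protein-DNA binding is below 10 micromolar; the record names Rev-erb in its text, so the target is in doubt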
* = called active by the depositor; i = inactive; nt = no result shown.

SMILES	ABCB6 inh MLPCN	Exocytosis inh	Rev-erbA mod	PG9 binder	VLA-4 inh	Rev-erbA confirm	others
CCOc1ccc2nc(N=Nc3c(O)[nH]c(=O)[nH]c3=O)sc2c1	96.0	-1.5	25.4*	-6.8	0.5	15.9
CC(=O)NC1CCSC1=O (centres undefined)	nt	nt	-6.5	nt	nt	nt
Cc1ccc(-n2c(O)c(/C=N/c3ncc(Br)cc3Br)c(=O)[nH]c2=O)cc1	100.0	-0.3	131.3*	-1.2	0.0	143.5*	RORg DNA counter=>40
CN=C1CN(O)C(c2ccccc2)=c2cc(Cl)ccc2=N1	93.0	24.4	-1.8	-1.0	13.5	nt
CN1C(=O)C(=Cc2ccc(N3CCCCC3)o2)C(=O)N(C)C1=S	98.0	-1.6	40.4*	-3.9	-20.2	47.2*	RORg DNA counter=>40
CS(=O)(=O)N1Cc2cc(Br)ccc2-n2nncc2C1	nt	nt	0.6	-0.7	nt	nt
CCOC(=O)c1c(NC(=O)c2c(N)n(CCCOC)c3nc4ccccc4nc23)sc2c1CCCC2	96.0	0.6	5.3	-2.6	31.4	nt
O=C(CNC(=O)OCc1ccccc1)NC(Cc1ccccc1)P(=O)(Oc1ccccc1)Oc1ccccc1 (centres undefined)	nt	nt	1.5	nt	nt	nt
CC(=O)[O][Hg][c]1ccccc1	nt	nt	-4.3	nt	nt	nt
COc1ccc2c(c1)[C@]13CCCC[C@H]1[C@H](C2)N(C)CC3	nt	nt	2.7	nt	nt	nt
N[C@@H](Cc1c[nH]c2ccccc12)c1nnc(SCc2ccccc2)o1	98.0	-3.7	2.1	0.5	-18.9	nt
C=CCN1CC[C@]23c4c5ccc(O)c4O[C@@H]2C(=O)CC[C@@]3(O)[C@H]1C5	nt	nt	-3.7	nt	nt	nt
O=c1[nH]c(=O)n(Cc2ccc(F)cc2)c(O)c1C=Nc1ccc(Cl)cc1	100.0	0.3	125.0*	1.3	21.2	9.5
CC(C)COC(=O)c1ccccc1C(=O)OCC(C)C	98.0	-6.2	-5.0	-0.3	32.6	nt
CCOc1ccc(N=Cc2c(O)n(Cc3ccccc3)c(=S)[nH]c2=O)cc1	100.0	-2.0	41.2*	1.5	6.7	9.6
Cc1cc(C)cc(N2C(=O)/C(=C\c3ccc(N4CCN(C)CC4)o3)C(=O)NC2=S)c1	128.0	5.0	17.1*	-6.1	-48.2	11.3
CCCCCn1c(=O)c(C(=O)Nc2ccccc2Cl)c(O)c2ccccc21	98.0	-4.1	75.5*	-0.5	4.3	33.4*	RORg DNA counter=i
O=C(CN1C(=O)[C@@H](Cc2c[nH]c3ccccc23)N=C(c2ccccc2)c2ccccc21)NC1CCCCC1	nt	nt	-0.3	nt	nt	nt
CC(C)CCn1c(=O)c(C(=O)Nc2ccccc2S(N)(=O)=O)c(O)c2ccccc21	100.0	0.2	28.5*	7.9	10.1	21.0*
Cc1c(N=Nc2c(O)[nH]c(=S)[nH]c2=O)c(=O)n(-c2ccccc2)n1C	99.0	1.5	1.3	-8.7	5.8	nt
CCOc1ccc2nc(N=Nc3c(O)[nH]c(=S)[nH]c3=O)sc2c1	101.0	1.8	24.6*	-5.1	-1.6	36.2*	RORg DNA counter=i
C[C@@H]1CC[C@H]2[C@@H](C)C(=O)O[C@@H]3OC4(C)CC[C@@H]1[C@]32OO4	nt	nt	-5.7	nt	nt	nt
CC(C)CC(C)N (centres undefined)	101.0	-0.3	18.9*	-0.8	11.4	-2.6
CCN(CC)c1ccc(C=C2C(=O)N(C)C(=S)N(C)C2=O)o1	118.0	-0.4	34.5*	-3.2	-0.5	15.2
O=C1NC(=O)C(=Cc2ccc(N3CCOCC3)o2)C(=O)N1	168.0	2.4	29.7*	-5.8	-18.1	28.3*
COc1cc2c(cc1OC)-c1c3c(cc4c1[C@@H](C2)N(C)CC4)OCO3	101.0	-1.3	15.4*	-8.1	-8.9	-3.4
CCN(CC)c1ccc(/C=C2\C(=O)NC(=S)N(C)C2=O)o1	122.0	-6.5	57.0*	-10.3	12.2	62.4*	RORg DNA counter=>40
N#CC1c2ccccc2-n2nncc2CN1C(=O)c1cccnc1 (centres undefined)	nt	nt	9.6	nt	nt	nt
O=C(NCCN1CCC2(CC1)C(=O)NCN2c1ccccc1)c1ccc(F)cc1F	nt	nt	0.4	-1.8	nt	nt
